We go through 40 compounds from PubChem BioAssay (NCI).

Each structure is given as a SMILES string. “And” between values parts separate entries of the source, which are not always exact repeats. Equal entries are not always repeated. About 83,000 compounds went through this panel and 20% of them were active in at least one assay; those are over-represented in the sample as a whole.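 A percent growth of 40 corresponds to 60% growth inhibition; 0 means no net growth; -100 means all cells died. Active threshold: below 10.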 The source made the active and inactive calls.

The assay has as its system MDA-MB-468 breast. The assay is described as follows: NCI-60 one-dose screen, 48 h (100 = growth as untreated, 0 = no growth, -100 = all killed). The conditions noted are these: 10 µM unless noted.
Consider `COc1cccc2c1C(=O)c1c(O)c3c(c(O)c1C2=O)C[C@@](O)(C(=O)CO)C[C@@H]3O[C@H]1C[C@H](N)[C@@H](O)[C@H](C)O1`, for which the growth was -57% (active). As to `O=c1c2cc(F)cc(Cl)c2sc2c(Cl)nc3ccccc3c12`, the growth was 99% (inactive). As to `Cc1c(C)n(CC(O)CNC2CCCCC2C)c2ccccc12` (stereo not given), the growth is -33.8% (active). `O=C(O)/C=C/C=C/c1ccccc1`: the growth was 93.6% (inactive) and 112% (inactive). As for `NS(=O)(=O)c1ccc(N=Nc2c(O)n(Cc3ccccc3)c3ccc(Cl)cc23)cc1`, the growth was 83.3% (inactive).

Regarding `Cc1nc2ccccc2n1C(=O)C[C@@H]1NC(=S)NC1=O`, the growth was 95.7% (inactive). As to `O=C(CSc1nc2ccccc2c(=O)n1-c1ccccc1)N/N=C/c1ccc(Oc2ccc(Cl)cc2)cc1`, the growth was 71.6% (inactive). Consider `Cc1cc2cn3c4cccnc4[nH]c(=O)c3c2cc1C`, for which the growth was 37.2% (inactive). Consider `COc1ccccc1CNCCCN1C(=O)c2ccc3c4c(ccc(c24)C1=O)C(=O)N(CCCNCCCCN)C3=O`, for which the growth was -55.7% (active).

Take `COc1nc(OC)nc(-c2cc(-c3cc(OC)c(OC)c(OC)c3)no2)n1`: the growth was 104% (inactive).

As for `Cc1cc(N2CCN(CC(=O)Nc3ccc4c(ccn4Cc4ccccc4)c3)CC2)nc(N2CCCCCC2)n1`, the growth is 13.1% (inactive).

For `COc1ccc(N(C)c2ncnc3occ(C)c23)cc1`, the growth was 30.2% (inactive). Regarding `Nc1c(C(=O)Nc2ccccc2)sc2nc3c(cc12)C(=O)CCC3`, the growth is 4.62% (active). The same measure for `Cc1cc(C#Cc2ccccc2)ccc1-n1c(/C=C/c2cc(O)ccc2O)nc2ccccc2c1=O`: -36.5% (active); for `CCN=C1C=CC(=C(c2ccc(N)cc2)c2ccc(N(CC)CC)c(C)c2)C=C1`: -32.9% (active); for `NC(N)=Nc1ccc(Oc2cccc(NC(N)=Nc3ccc(Cl)c(C(F)(F)F)c3)c2)cn1`: 6.72% (active). On to `O=C(NC(Cc1ccc(O)cc1)C(=O)N=Nc1c(O)[nH]c2ccccc12)c1ccccc1` (stereo not given), for which the growth is 109% (inactive). `COc1ccc(/C=C/C(=O)c2c(C)nc3ccccc3c2/C=C/c2ccccc2)cc1O`: the growth was 40.1% (inactive). With `COc1ccc(Cl)cc1C(=O)Nc1nc2ccc(Cl)cc2s1`, the growth is 76.7% (inactive).

Turning to `COc1ccc(-c2cc(/C=C/C(=O)c3cc(OC)c(OC)c(OC)c3)[nH]n2)cc1OC`, the growth was -63.8% (active). `COc1cc2oc(-c3cccc(C(=O)N[C@@H](CC(C)C)C(=O)OC(C)(C)C)c3)cc(=O)c2c(OC)c1OC`: the growth was 85.6% (inactive).

Regarding `NC1CCN(c2nc(Nc3cccc(C(F)(F)F)c3)c3c(=O)[nH]ccc3n2)CC1`, the growth was -77.2% (active). As for `O=C(c1ccccc1)c1ccc(-c2ccc(O)cc2)cc1`, the growth was -16.5% (active).

`C=C(CNCCO)[C@@H]1CC[C@]2(CO)CC[C@]3(C)[C@H](CC[C@@H]4[C@@]5(C)CCC(NCCc6ccc(O)cc6)C(C)(C)[C@@H]5CC[C@]43C)[C@@H]12` (stereo not given in full): the growth was -77.3% (active). To `CC(N)C(Cc1ccccc1)c1ccc(Cl)cc1` (stereo not given) belongs 83.1% (inactive); to `CN(C)CCCNc1c2ccc(Cl)cc2nc2c1oc1ccccc12`, -49.6% (active); to `Cc1ccc(/C=N\NC(=O)c2[nH]c3ccc(F)cc3c2-c2ccccc2)cc1`, -14.5% (active). In the case of `C=C(c1ccc(OC)c(/C=C/C(=O)c2ccc3c(c2)OCO3)c1)c1cc(OC)c(OC)c(OC)c1`, the growth was 37.4% (inactive). On to `N#CC1=C(N)Oc2c(ccc3ccccc23)C1c1cc(=O)oc2ccc(Cl)cc12` (stereo not given), for which the growth is 62% (inactive). For `Cc1ccccc1/C=C1\CN(C(=O)OC(C)(C)C)C/C(=C\c2ccccc2C)C1=O`, the growth was 36.7% (inactive).

Consider `CN(C)c1ccc2c(c1)OC(N)=C(C#N)C2c1ccc2c(c1)CCO2` (stereo not given), for which the growth was 18.3% (inactive). For the compound `COc1cccc(/C=C/C(=O)c2cc3c(N)c(C(=O)Nc4ccccc4C)sc3nc2C)c1`, the growth is 16.7% (inactive). To `CC/C(=C(/CC)c1ccc(O)cc1)c1ccc(O)cc1` belongs 35.2% (inactive). `O=S1(=O)N(Cc2ccccc2)[C@@H](Cc2ccccc2)[C@H](O)[C@H](O)[C@H](Cc2ccccc2)N1Cc1ccccc1`: the growth was -27.7% (active). For `COc1cccc2c(=O)c3c(sc12)c(NCCN(C)C)nc1ccccc13`, the growth was 12.7% (inactive). Consider `COc1ccc(S(=O)(=O)Nc2cc(Sc3cccc4cccnc34)c(O)c3ccccc23)cc1`, for which the growth was -39.6% (active). Regarding `O=c1c2sc3ncc(Cl)cc3c2nnn1-c1cccc(Cl)c1`, the growth is 97.3% (inactive). As to `COc1nc(N)nc2c1ncn2C1OC(CO)CC1O` (stereo not given), the growth was 98.5% (inactive). Consider `COc1ccc2c(c1)N(CCO)C1=C(C(=O)OC1)C2c1cc(OC)c(OC)c(OC)c1` (stereo not given), for which the growth is 3.62% (active).

With `CCO/C=N/C1=C(C#N)C(c2ccc(Cl)cc2)c2sc3c(C)cccc3c2O1` (stereo not given), the growth is -3.01% (active).
